Measured values: PubChem BioAssay
This is one part of the list. Active and inactive are the calls of the source. No rule for the calls is given here.

Target: Inward rectifier potassium channel 2 (Mus musculus) (UniProt P35561)
Experiment: Kir2.1 potassium current inhibition – cell-based, secondary, automated electrophysiology, Kir2.1 inhibitor project (AID 463252)
Conditions: Kir2.1 cells, automated patch-clamp current inhibition; at 25 µM; active compounds read high

Sequence of Inward rectifier potassium channel 2 (Mus musculus) (P35561 whole entry, looked up): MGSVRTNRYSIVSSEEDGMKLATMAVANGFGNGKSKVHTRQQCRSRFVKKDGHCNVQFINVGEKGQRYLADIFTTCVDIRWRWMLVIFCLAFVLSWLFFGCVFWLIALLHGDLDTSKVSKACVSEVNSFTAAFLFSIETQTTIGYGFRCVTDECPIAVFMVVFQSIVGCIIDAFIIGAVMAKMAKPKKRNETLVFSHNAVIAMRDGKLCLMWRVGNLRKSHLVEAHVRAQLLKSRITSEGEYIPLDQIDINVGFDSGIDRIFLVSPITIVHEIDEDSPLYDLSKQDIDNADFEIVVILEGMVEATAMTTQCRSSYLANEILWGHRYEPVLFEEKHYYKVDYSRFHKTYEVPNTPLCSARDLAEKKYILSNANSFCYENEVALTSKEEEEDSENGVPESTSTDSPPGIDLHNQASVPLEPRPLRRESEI

`CCOc1cccc(=NC2CCCCC2)c2c(C)[nH]c(C)c12` was tested, and the inhibition was 13.9% (active).
